# Measured values reported in PubChem BioAssay (EPA / NIEHS).
# Inconclusive results are not listed. Active and inactive are the calls of the source. Rule for the calls: active = hit-call score of the fitted dose curve at least 0.9, where 1 is the maximum; inconclusive = response in the unintended direction; inactive = score below 0.9.
# Tests used:
# [1] = molecular target: cAMP-dependent protein kinase catalytic subunit alpha (Homo sapiens) (UniProt P17612); test: NVS_ENZ_hPKA: NovaScreen (NVS) Enzymatic Assay for human Protein Kinase A (PKA) (AID 2283192)
# Method in brief: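 Recombinant human PKA with specific fluorescent substrate, product separated by electrophoretic mobility shift, read 1 h after dosing. Primary screen at 25 uM in duplicate; actives then run in concentration-response up to 50 uM, activity relative to DMSO.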
# [2] = molecular target: human Phosphoinositide 3-kinase alpha (PI3Ka), PIK3CA (gene 5290) (UniProt P42336); test: NVS_ENZ_hPI3Ka: NovaScreen (NVS) Enzymatic Assay for human Phosphoinositide 3-kinase alpha (PI3Ka) (AID 2283196)
# human Phosphoinositide 3-kinase alpha (PI3Ka), PIK3CA (gene 5290), sequence (P42336 whole entry, looked up): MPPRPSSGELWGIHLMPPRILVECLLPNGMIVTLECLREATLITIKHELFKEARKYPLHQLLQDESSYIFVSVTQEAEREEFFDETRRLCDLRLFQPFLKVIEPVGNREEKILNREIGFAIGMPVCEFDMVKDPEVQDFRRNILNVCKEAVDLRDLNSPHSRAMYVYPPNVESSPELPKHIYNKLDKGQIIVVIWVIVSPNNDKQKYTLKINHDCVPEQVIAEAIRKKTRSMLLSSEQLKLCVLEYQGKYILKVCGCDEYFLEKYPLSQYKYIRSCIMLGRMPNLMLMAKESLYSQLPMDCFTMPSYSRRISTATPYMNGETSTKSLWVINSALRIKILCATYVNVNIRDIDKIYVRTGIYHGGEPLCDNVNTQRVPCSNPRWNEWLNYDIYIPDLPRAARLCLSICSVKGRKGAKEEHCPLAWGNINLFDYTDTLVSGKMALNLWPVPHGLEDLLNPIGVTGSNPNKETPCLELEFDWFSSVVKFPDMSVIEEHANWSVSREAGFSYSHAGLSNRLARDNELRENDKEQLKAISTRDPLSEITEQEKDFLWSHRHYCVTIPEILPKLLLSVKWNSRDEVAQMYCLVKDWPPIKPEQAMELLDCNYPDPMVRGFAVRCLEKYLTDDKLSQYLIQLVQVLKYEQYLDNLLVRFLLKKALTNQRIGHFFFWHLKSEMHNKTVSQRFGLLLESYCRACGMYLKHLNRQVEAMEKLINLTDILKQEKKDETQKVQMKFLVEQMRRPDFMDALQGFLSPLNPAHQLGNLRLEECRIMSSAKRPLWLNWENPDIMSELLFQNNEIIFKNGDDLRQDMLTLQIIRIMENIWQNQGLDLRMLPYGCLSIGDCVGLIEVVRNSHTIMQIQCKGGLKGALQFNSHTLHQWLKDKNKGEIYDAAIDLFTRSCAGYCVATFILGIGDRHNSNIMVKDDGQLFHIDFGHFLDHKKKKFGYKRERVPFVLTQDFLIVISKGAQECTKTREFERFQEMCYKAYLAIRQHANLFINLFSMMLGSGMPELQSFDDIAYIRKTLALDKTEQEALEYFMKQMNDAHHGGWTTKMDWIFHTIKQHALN
# Method in brief: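 Recombinant human PI3Kα with fluorescent substrate, 1 h, product separated by electrophoretic mobility shift; 25 uM duplicate screen, hits (e.g., 30% inhibition) retested singly up to 50 uM; loss of signal vs DMSO.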
# [3] = molecular target: Serine/threonine-protein phosphatase PP1-alpha catalytic subunit (Homo sapiens) (UniProt P62136); test: NVS_ENZ_hPPP1CA: NovaScreen (NVS) Enzymatic Assay for human Protein Phosphatase 1 Aatalytic subunit Alpha (PPP1CA) (AID 2283200)
# Serine/threonine-protein phosphatase PP1-alpha catalytic subunit (Homo sapiens), sequence (P62136 whole entry, looked up): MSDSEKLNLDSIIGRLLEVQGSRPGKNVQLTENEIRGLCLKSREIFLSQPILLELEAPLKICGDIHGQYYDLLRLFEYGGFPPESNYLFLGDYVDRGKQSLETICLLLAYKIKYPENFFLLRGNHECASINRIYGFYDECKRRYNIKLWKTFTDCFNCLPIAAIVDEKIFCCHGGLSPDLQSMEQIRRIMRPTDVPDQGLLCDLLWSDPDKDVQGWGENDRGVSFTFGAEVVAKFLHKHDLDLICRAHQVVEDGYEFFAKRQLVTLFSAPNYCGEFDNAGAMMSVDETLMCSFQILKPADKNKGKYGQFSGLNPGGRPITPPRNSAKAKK
# Method in brief: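 Recombinant enzyme activity read by fluorescence with electrophoretic mobility shift separating substrate from product, 1.33 h after dosing; loss of signal vs DMSO baseline. Primary screen in duplicate at 25 uM; actives retested in concentration-response up to 50 uM.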
# [4] = molecular target: human Protein Tyrosine Phosphatase Non-receptor Type 1 (PTPN1), PTPN1 (gene 5770) (UniProt P18031); test: NVS_ENZ_hPTPN1: NovaScreen (NVS) Enzymatic Assay for human Protein Tyrosine Phosphatase Non-receptor Type 1 (PTPN1) (AID 2283201)
# human Protein Tyrosine Phosphatase Non-receptor Type 1 (PTPN1), PTPN1 (gene 5770), sequence (P18031 whole entry, looked up): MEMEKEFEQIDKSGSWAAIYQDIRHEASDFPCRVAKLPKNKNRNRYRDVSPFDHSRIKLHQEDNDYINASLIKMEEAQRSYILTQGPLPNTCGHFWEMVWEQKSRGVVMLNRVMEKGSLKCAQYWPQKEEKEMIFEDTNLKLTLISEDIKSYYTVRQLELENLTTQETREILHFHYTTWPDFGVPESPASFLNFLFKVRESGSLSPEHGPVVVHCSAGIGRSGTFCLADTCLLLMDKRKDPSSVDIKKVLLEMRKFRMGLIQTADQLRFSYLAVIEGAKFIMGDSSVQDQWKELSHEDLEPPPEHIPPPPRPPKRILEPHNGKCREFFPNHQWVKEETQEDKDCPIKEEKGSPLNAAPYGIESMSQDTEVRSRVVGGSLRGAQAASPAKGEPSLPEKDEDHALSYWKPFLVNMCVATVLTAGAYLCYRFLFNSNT
# Method in brief: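 Cell-free fluorogenic-substrate activity assay on recombinant enzyme, read 1.33 h after dosing by fluorescence and electrophoretic mobility shift; loss of signal vs DMSO baseline. Primary screen in duplicate at 25 uM, hits then run in concentration-response up to 50 uM.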
# [5] = molecular target: Tyrosine-protein phosphatase non-receptor type 12 (Homo sapiens) (UniProt Q05209); test: NVS_ENZ_hPTPN12: NovaScreen (NVS) Enzymatic Assay for human Protein Tyrosine Phosphatase Non-receptor Type 12 (PTPN12) (AID 2283204)
# Tyrosine-protein phosphatase non-receptor type 12 (Homo sapiens), sequence (Q05209 whole entry, looked up): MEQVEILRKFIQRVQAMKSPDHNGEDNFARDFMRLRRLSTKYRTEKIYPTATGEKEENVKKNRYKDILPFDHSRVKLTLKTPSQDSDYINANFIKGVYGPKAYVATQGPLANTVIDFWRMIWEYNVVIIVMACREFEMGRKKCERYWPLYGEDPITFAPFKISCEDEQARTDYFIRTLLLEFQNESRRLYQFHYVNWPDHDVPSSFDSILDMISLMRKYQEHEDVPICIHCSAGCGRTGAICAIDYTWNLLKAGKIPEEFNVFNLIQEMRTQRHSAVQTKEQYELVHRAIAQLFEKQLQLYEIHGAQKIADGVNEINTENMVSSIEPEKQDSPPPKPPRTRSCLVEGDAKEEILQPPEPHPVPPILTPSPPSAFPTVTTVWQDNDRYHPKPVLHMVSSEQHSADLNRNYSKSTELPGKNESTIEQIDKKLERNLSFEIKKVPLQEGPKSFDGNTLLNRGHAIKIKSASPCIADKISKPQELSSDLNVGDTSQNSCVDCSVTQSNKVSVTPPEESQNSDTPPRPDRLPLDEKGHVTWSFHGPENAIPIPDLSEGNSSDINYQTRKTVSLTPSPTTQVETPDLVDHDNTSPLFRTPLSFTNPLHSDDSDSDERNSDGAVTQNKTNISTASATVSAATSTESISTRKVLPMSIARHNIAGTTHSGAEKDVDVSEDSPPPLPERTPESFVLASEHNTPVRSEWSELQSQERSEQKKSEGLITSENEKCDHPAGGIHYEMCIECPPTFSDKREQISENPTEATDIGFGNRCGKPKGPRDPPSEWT
# Method in brief: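 Single-concentration duplicates (25 uM) preceded singleton concentration-response up to 50 uM for chemicals passing threshold. Cell-free recombinant PTPN12 activity was read 1.33 h after dosing via fluorescence after mobility-shift separation; loss of signal versus DMSO.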
# [6] = molecular target: Tyrosine-protein phosphatase non-receptor type 13 (Homo sapiens) (UniProt Q12923); test: NVS_ENZ_hPTPN13: NovaScreen (NVS) Enzymatic Assay for human Protein Tyrosine Phosphatase Non-receptor Type 13 (PTPN13) (AID 2283205)
# Method in brief: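 Cell-free assay of recombinant human PTPN13 with a fluorescent substrate, product separated by electrophoretic mobility shift and read 0.5 h after dosing. Primary screen at 25 uM in duplicate, then concentration-response up to 50 uM. Loss of signal fitted against DMSO.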
# [7] = molecular target: Tyrosine-protein phosphatase non-receptor type 14 (Homo sapiens) (UniProt Q15678); test: NVS_ENZ_hPTPN14: NovaScreen (NVS) Enzymatic Assay for human Protein Tyrosine Phosphatase Non-receptor Type 14 (PTPN14) (AID 2283206)
# Method in brief: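 Cell-free recombinant human PTPN14 with fluorescent substrate, read 0.5 h after dosing by fluorescence and electrophoretic mobility shift separating substrate from product. Primary screen at 25 uM in duplicate; hits run to 50 uM maximum; loss of signal versus DMSO.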
# [8] = molecular target: human Protein Tyrosine Phosphatase Non-receptor Type 4 (PTPN4), PTPN4 (gene 5775) (UniProt P29074); test: NVS_ENZ_hPTPN4: NovaScreen (NVS) Enzymatic Assay for human Protein Tyrosine Phosphatase Non-receptor Type 4 (PTPN4) (AID 2283208)
# human Protein Tyrosine Phosphatase Non-receptor Type 4 (PTPN4), PTPN4 (gene 5775), sequence (P29074 whole entry, looked up): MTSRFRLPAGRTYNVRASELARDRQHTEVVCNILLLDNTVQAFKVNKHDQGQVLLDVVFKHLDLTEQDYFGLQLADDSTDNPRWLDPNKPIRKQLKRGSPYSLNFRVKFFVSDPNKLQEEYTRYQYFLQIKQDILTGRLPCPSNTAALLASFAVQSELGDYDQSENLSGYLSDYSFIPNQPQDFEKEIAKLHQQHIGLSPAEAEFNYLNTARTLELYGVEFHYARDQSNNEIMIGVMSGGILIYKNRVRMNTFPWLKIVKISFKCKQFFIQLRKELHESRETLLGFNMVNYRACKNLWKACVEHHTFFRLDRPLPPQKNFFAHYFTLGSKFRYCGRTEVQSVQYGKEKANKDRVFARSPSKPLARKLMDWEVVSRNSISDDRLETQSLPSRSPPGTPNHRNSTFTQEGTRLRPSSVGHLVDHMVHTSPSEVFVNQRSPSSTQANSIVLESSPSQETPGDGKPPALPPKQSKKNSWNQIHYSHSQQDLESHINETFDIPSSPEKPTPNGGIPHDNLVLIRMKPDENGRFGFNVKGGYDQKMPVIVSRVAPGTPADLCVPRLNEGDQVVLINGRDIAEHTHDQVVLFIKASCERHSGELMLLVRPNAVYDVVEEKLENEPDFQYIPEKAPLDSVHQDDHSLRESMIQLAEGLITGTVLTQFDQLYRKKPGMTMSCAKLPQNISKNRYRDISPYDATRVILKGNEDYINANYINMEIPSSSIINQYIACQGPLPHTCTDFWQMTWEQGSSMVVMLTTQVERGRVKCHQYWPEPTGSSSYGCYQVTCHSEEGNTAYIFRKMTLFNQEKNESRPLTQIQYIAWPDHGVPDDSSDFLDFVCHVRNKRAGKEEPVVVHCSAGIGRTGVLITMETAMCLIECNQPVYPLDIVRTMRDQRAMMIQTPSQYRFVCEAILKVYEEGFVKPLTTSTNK
# Method in brief: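 Cell-free assay of PTPN4 expressed in Sf9 cells, using a fluorescent substrate with product separated by mobility shift; read 1.33 h after dosing. Single-point screen at 25 uM, then concentration-response up to 50 uM. Loss of signal relative to DMSO.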
# [9] = molecular target: human Protein Tyrosine Phosphatase Receptor Type B (PTPRB), PTPRB (gene 5787) (UniProt P23467); test: NVS_ENZ_hPTPRB: NovaScreen (NVS) Enzymatic Assay for human Protein Tyrosine Phosphatase Receptor Type B (PTPRB) (AID 2283211)
# Method in brief: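 Recombinant human PTPRB with a fluorescent substrate, product separated by electrophoretic mobility shift; read 1 h after dosing. Primary screen in duplicate at 25 uM; actives then retested in concentration series; loss of signal versus DMSO.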
# [10] = molecular target: human Protein Tyrosine Phosphatase Receptor Type F (PTPRF), PTPRF (gene 5792) (UniProt P10586); test: NVS_ENZ_hPTPRF: NovaScreen (NVS) Enzymatic Assay for human Protein Tyrosine Phosphatase Receptor Type F (PTPRF) (AID 2283213)
# Method in brief: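 Cell-free fluorescence enzyme assay with recombinant protein and substrate; product separated by electrophoretic mobility shift. Read 1 h after dosing, single 25 uM duplicate screen, then concentration-response up to 50 uM; loss of signal vs DMSO.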
# [11] = molecular target: human Sirtuin 2 (SIRT2), SIRT2 (gene 22933) (UniProt Q8IXJ6); test: NVS_ENZ_hSIRT2: NovaScreen (NVS) Enzymatic Assay for human Sirtuin 2 (SIRT2) (AID 2283217)
# human Sirtuin 2 (SIRT2), SIRT2 (gene 22933), sequence (Q8IXJ6 whole entry, looked up): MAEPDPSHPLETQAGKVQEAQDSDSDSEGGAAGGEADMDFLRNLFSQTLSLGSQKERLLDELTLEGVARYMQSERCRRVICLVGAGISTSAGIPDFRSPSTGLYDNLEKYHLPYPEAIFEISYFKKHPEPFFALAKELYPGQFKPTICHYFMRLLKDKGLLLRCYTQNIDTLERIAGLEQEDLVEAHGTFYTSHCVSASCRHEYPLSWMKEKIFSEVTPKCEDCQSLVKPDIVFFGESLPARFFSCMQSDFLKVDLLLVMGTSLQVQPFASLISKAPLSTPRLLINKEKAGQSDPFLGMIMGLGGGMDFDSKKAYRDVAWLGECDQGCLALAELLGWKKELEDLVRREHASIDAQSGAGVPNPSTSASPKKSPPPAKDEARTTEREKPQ
# Method in brief: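 Cell-free recombinant human SIRT2, fluorescent substrate with product separated by electrophoretic mobility shift, 1 hr. Screened in duplicate at 25 uM; hits rerun singly in concentration-response up to 50 uM, relative to DMSO.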
# [12] = molecular target: human Sirtuin 1 (SIRT1), SIRT1 (gene 23411) (UniProt Q96EB6); test: NVS_ENZ_hSIRT1: NovaScreen (NVS) Enzymatic Assay for human Sirtuin 1 (SIRT1) (AID 2283219)
# Method in brief: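 Cell-free recombinant SIRT1 with a fluorescent substrate; substrate and product separated by electrophoretic mobility shift and read by fluorescence intensity, 1 h after dosing. Primary screen at 25 uM in duplicate; hits re-run in concentration-response up to 50 uM, relative to DMSO.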
# [13] = molecular target: human Phosphodiesterase 10 (PDE10), PDE10A (gene 10846) (UniProt Q9Y233); test: NVS_ENZ_hPDE10: NovaScreen (NVS) Enzymatic Assay for human Phosphodiesterase 10 (PDE10) (AID 2283195)
# Method in brief: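 Recombinant human PDE10 with fluorescent substrate, 1 h, product separated by electrophoretic mobility shift. Loss of enzyme activity fitted against DMSO; initial screen 25 uM in duplicate, actives run to 50 uM maximum.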
# [14] = molecular target: Tyrosine-protein phosphatase non-receptor type 11 (Homo sapiens) (UniProt Q06124); test: NVS_ENZ_hPTPN11: NovaScreen (NVS) Enzymatic Assay for human Protein Tyrosine Phosphatase Non-receptor Type 11 (PTPN11) (AID 2283202)
# Tyrosine-protein phosphatase non-receptor type 11 (Homo sapiens), sequence (Q06124 whole entry, looked up): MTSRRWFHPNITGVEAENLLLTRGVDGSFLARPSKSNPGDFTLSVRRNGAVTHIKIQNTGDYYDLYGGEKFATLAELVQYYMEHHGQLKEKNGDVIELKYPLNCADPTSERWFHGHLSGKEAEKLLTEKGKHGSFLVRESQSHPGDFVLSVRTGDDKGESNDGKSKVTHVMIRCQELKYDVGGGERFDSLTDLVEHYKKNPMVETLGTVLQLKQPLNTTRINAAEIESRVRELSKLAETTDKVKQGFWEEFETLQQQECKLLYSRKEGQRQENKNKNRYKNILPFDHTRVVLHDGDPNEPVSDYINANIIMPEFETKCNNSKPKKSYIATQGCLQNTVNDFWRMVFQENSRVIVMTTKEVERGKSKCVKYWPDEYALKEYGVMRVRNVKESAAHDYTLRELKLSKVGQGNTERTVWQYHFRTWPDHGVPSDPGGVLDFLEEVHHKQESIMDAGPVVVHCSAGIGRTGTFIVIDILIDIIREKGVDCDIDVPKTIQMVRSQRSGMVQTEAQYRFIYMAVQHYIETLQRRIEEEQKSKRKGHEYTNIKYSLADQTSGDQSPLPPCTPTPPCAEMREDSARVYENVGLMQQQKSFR
# Method in brief: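 Recombinant human PTPN11 activity on a fluorescent substrate, with substrate/product separated by electrophoretic mobility shift; read 0.5 h after dosing, loss of signal vs DMSO. Duplicate 25 uM screen, then concentration-response up to 50 uM.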
# [15] = molecular target: human Protein Tyrosine Phosphatase Receptor Type M (PTPRM), PTPRM (gene 5797) (UniProt P28827); test: NVS_ENZ_hPTPRM: NovaScreen (NVS) Enzymatic Assay for human Protein Tyrosine Phosphatase Receptor Type M (PTPRM) (AID 2283215)
# Method in brief: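 Cell-free recombinant PTPRM with fluorogenic substrate; product separated from substrate by electrophoretic mobility shift and read by fluorescence, 1.33 h after dosing. Primary screen single concentration (25 uM) in duplicate; actives retested in concentration series; loss of signal versus DMSO.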
# [16] = molecular target: human Sirtuin 3 (SIRT3), SIRT3 (gene 23410) (UniProt Q9NTG7); test: NVS_ENZ_hSIRT3: NovaScreen (NVS) Enzymatic Assay for human Sirtuin 3 (SIRT3) (AID 2283222)
# human Sirtuin 3 (SIRT3), SIRT3 (gene 23410), sequence (Q9NTG7 whole entry, looked up): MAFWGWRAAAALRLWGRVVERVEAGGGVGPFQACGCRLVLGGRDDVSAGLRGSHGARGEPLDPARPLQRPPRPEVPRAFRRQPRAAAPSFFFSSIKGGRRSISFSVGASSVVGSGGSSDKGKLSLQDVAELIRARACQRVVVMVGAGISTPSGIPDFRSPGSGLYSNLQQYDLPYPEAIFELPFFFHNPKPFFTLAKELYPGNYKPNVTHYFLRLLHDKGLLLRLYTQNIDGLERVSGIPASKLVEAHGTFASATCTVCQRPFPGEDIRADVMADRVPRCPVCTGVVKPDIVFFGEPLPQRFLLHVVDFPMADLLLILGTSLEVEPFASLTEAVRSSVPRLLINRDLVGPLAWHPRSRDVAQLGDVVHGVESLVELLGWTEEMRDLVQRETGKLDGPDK
# Method in brief: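 Cell-free enzyme assay with recombinant protein and fluorescent substrate, product separated by electrophoretic mobility shift; read 1 hour after dosing. Screened in duplicate at 25 uM, then singleton concentration-response up to 50 uM; loss of signal versus DMSO.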
# [17] = molecular target: human Protein Phosphatase, Mg2+/Mn2+ Dependent 1A (PPM1A), PPM1A (gene 5494) (UniProt P35813); test: NVS_ENZ_hPPM1A: NovaScreen (NVS) Enzymatic Assay for human Protein Phosphatase, Mg2+/Mn2+ Dependent 1A (PPM1A) (AID 2283198)
# Method in brief: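 Cell-free recombinant PPM1A phosphatase assay with fluorescent substrate, read 1 h after dosing by electrophoretic mobility shift. Chemicals screened in duplicate at 25 uM, then in concentration-response up to 50 uM; loss of activity versus DMSO.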
# [18] = molecular target: human Rho Associated Coiled-coil Containing Protein Kinase 1 (ROCK1), ROCK1 (gene 6093) (UniProt Q13464); test: NVS_ENZ_hROCK1: NovaScreen (NVS) Enzymatic Assay for human Rho Associated Coiled-coil Containing Protein Kinase 1 (ROCK1) (AID 2283214)
# Method in brief: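 Cell-free recombinant human ROCK1 activity assay; fluorescent substrate and product separated by electrophoretic mobility shift, read 1 h after dosing. Screened in duplicate at 25 uM; loss of signal versus DMSO baseline scored as inhibition.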
# [19] = molecular target: human SRC Proto-Oncogene, Non-receptor Tyrosine Kinase (SRC), SRC (gene 6714) (UniProt P12931); test: NVS_ENZ_hSRC: NovaScreen (NVS) Enzymatic Assay for human SRC Proto-Oncogene, Non-receptor Tyrosine Kinase (SRC) (AID 2283223)
# Method in brief: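 Cell-free kinase activity assay with fluorescent substrate, product separated by electrophoretic mobility shift, read 1 h after dosing. Duplicate single point at 25 uM, then concentration-response up to 50 uM; loss of signal versus DMSO.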
compound,measurement,setting,value
Cc1ccc(N)cc1O,outcome,[1],inactive
same,outcome,[2],inactive
same,outcome,[3],inactive
same,outcome,[4],inactive
same,outcome,[5],inactive
same,outcome,[6],inactive
same,outcome,[7],inactive
same,outcome,[8],inactive
same,outcome,[9],inactive
same,outcome,[10],inactive
same,outcome,[11],inactive
same,outcome,[12],inactive
O=C(O)c1cc(N=Nc2ccc(S(=O)(=O)Nc3ccccn3)cc2)ccc1O,outcome,[1],inactive
same,AC50,[13],5.28 µM (active)
same,outcome,[2],inactive
same,outcome,[14],inactive
same,outcome,[5],inactive
same,outcome,[6],inactive
same,outcome,[7],inactive
same,outcome,[8],inactive
same,outcome,[10],inactive
same,outcome,[15],inactive
CC(=O)c1ccc2c(c1)[C@H](NC(=O)c1ccc(F)cc1)[C@@H](O)C(C)(C)O2,outcome,[1],inactive
CC[C@H](C)C(=O)O[C@H]1C[C@@H](C)C=C2C=C[C@H](C)[C@H](CC[C@@H]3C[C@@H](O)CC(=O)O3)[C@H]21,outcome,[2],inactive
same,outcome,[14],inactive
same,outcome,[11],inactive
same,outcome,[16],inactive
O=c1[nH]c2ccc(S(=O)CCN3CCC(Cc4ccc(F)cc4)CC3)cc2o1 (stereo unspecified),outcome,[17],inactive
O=C(O)CC(O)C(=O)O (stereo unspecified),outcome,[13],inactive
same,AC50,[8],39.2 µM (active)
CCCCCCc1ccc(O)cc1O,outcome,[3],inactive
COCCOCCOCCOC,outcome,[3],inactive
same,outcome,[18],inactive
O=c1n(CC2CO2)c(=O)n(CC2CO2)c(=O)n1CC1CO1 (stereo unspecified),outcome,[3],inactive
CCCCCCCCCCCCc1ccccc1,outcome,[4],inactive
O=C(CCCCCCCCc1cccnc1)N1CCC(C=C(c2ccccc2)c2ccccc2)CC1,outcome,[14],inactive
CCC(C)(C)C(=O)O[C@H]1C[C@@H](C)C=C2C=C[C@H](C)[C@H](CC[C@@H]3C[C@@H](O)CC(=O)O3)[C@H]21,AC50,[5],33.5 µM (active)
Cc1[nH]cnc1C[C@H]1CCc2c(C)c3ccccc3n2C1=O,outcome,[5],inactive
same,outcome,[16],inactive
CNS(=O)(=O)c1cc(C(=O)N2CCC(CCN3C4CCC3CC(n3c(C)nc5ccccc53)C4)(c3cccc(F)c3)CC2)c(Cl)cc1F (stereo unspecified),outcome,[6],inactive
COC(=O)c1c(Cl)c(Cl)c(C(=O)OC)c(Cl)c1Cl,outcome,[18],inactive
Nc1ccc(Nc2ccccc2)cc1,AC50,[15],15.8 µM (active)
O=P(OC(CCl)CCl)(OC(CCl)CCl)OC(CCl)CCl,outcome,[15],inactive
CC1(C)C(=O)N(Br)C(=O)N1Br,outcome,[16],inactive
Clc1nc(Cl)c(Cl)c(Cl)c1Cl,outcome,[19],inactive
COCCOc1cc2cc(C(=O)NC3CCN(C(C)C)CC3)n(CC(=O)Nc3ccc(Cl)cn3)c2cn1,outcome,[19],inactive
